Only some compounds are listed: those with a hit (about 11% of all), similar ones and a draw of the others.
HEK cytotox: cytotoxic compounds in HEK 293 cells; HEK 293 viability, ATP luminescence (CellTiter-Glo), 48-72 h; Potency, µM (doses to about 115 µM), for the others: at the top dose activity change, negative = cytotoxicity, usual class: inhibitors; 94,000 compounds, 6.6% hits; AID 1345083; also: nearly all actives have a fitted effect of over 60% in size
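Cells seeded first (HEK 293, 250 cells/well), then compound added by pintool. Incubation ran 48 or 72 hr at 37 degree Celsius. CellTiter-Glo was added and luminescence imaged after 10 min at room temperature.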
NPR1 antag: human Npr1 receptor antagonism. P16066. HEK293 hNpr1 GloSensor cGMP, ANP-stimulated luminescence. Potency, µM (titrated, usually from 46.3 µM), inactives show top-dose activity change, negative = inhibition, actives largely listed as inhibitors. 76,000 compounds, 1.6% hits; calls by dose curve; also: nearly all actives have a fitted effect of over 60% in size
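HEK293 cells stably expressing human Npr1 and cGMP GloSensor pGS-40F, loaded 2 h with 2% GloSensor reagent, given compound 30 min at room temperature. Luminescence read before and 20 min after 0.1 nM hNppA.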
3T3 cytotox: NIH 3T3 cell cytotoxicity; Potency, µM (titrated, usually from 96.7 µM), for inactives: top-dose activity change, negative = cytotoxicity, usual class: inhibitors; NIH 3T3 viability, CellTiter-Glo ATP luminescence, 48-72 h; AID 1345082; 94,000 compounds, 4.3% hits; also: nearly all actives have a fitted effect of over 55% in size
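ATP-dependent luminescence (CellTiter-Glo) served as the viability signal for NIH 3T3 cells treated with compound for 48 or 72 hr at 37 °C.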
Luciferase inh: inhibitors of firefly (Photinus pyralis) luciferase; 76,000 compounds, 2.5% hits; P08659; AID 1347043; purified P. pyralis luciferase, luminescence, biochemical; Potency, µM (series often up to 115 µM), actives largely listed as inhibitors; also: nearly all actives have a fitted effect of over 65% in size
Target sequence (P08659 whole entry, looked up): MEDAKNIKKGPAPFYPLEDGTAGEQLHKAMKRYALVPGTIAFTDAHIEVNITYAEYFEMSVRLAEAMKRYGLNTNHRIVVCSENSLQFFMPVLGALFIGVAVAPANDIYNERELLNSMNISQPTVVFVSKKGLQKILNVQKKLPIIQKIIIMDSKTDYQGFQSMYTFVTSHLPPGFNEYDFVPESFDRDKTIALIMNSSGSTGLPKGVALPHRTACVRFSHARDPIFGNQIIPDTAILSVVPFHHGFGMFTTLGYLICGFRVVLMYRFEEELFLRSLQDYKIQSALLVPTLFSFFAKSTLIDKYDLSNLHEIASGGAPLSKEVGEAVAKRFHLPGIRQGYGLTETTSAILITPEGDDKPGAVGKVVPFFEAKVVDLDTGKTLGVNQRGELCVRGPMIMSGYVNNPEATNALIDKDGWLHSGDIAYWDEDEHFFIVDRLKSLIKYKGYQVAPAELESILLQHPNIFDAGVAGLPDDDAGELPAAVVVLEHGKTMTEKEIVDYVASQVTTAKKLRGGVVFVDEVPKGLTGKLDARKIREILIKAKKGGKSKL
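Purified P. pyralis luciferase (10nM final) in 50mM Tris acetate pH 7.5, 10mM Mg acetate, 0.01% Tween-20, 0.05% BSA with 10uM D-luciferin and 10uM ATP. Compounds titrated qHTS. Luminescence imaged on CCD.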
* hit, by the source's call; i = inactive; ? = inconclusive; · = no result given; [ ] = dose if it differs, or a comment. Unless noted, calls follow the shape of the dose curve; as a rule, active = well fitted curve in the direction sought with a large enough effect; inconclusive = small, poorly fitted or top-dose-only effect, or another doubt; inactive = no such curve, though single readings can be large; an effect the other way counts as inactive or inconclusive. % is scaled to controls: 0 for no effect and ±100 for the full control effect; potency is read from the fitted curve at half-maximal effect.

SMILES	HEK cytotox	NPR1 antag	3T3 cytotox	Luciferase inh
CN1CC(=O)N(c2ccc(Cl)cc2)Cc2c1ncnc2N1CCC(Cc2ccccc2)CC1	32µM*	4%	?	i
O=C(CN1C(=O)NC2(CCCCC2)C1=O)Nc1ccc(C(F)(F)F)cc1	28µM*	0%	?	i
O=C(c1cc(-c2ccccc2)n[nH]1)N1CCc2c(nc(-c3ccccc3)[nH]c2=O)C1	?	-5%	?	?
FC(F)(F)Oc1ccc(CN2CCC3(CC2)CC(c2cccc(C(F)(F)F)c2)=NO3)cc1	?	-14%	-30%	i
C=CCN1C[C@H]2COc3ccccc3[C@H]2N(C(=O)CC(C)(C)C)CCC1=O	-11%	·	?	·
CCn1ccc(C(=O)N2CC(Oc3ccc(-c4nc(C)no4)cc3)C2)n1	?	0%	-25%	i
CCN1CC(Nc2ccc(-c3nc(CCCc4ccccc4)no3)cn2)CC1=O (centres undefined)	?	1%	-25%	i
O=C(Nc1ccncn1)[C@@H]1C[C@@H](c2ccc(F)cc2)N(CCOc2ccccc2)C1	?	?	?	i
CCCCc1cc(C[C@H]2CNCC[C@H]2CC(=O)NCc2ccccc2)no1	71µM*	?	?	i
COc1ccc(Nc2ccnc(N3CCC(NC(=O)c4ccccc4F)CC3)n2)cc1	50µM*	·	?	·
O=C(C1CCN(Cc2ccccc2-c2cccnc2)CC1)N1CCOCC1	-5%	·	?	·
O=C1[C@@H]2C[C@@H](CN2C2CCC2)Oc2ccccc2N1Cc1ccc(OC(F)(F)F)cc1	71µM*	-29%[70.6 µM]	40µM*	i
COc1ncccc1-c1cnc2[nH]cc(CC(N)=O)c2c1	-10%[230 µM]	-4%[70.6 µM]	?	i
O=C(CC[C@@H]1CNC(=O)[C@@H]2C[C@H](NC(=O)c3cccc(F)c3)CN12)NC1CC1	1%[172 µM]	4%[70.6 µM]	-22%[174 µM]	i
CN1c2cc(C(=O)Nc3ccc(Br)cc3)ccc2C(=O)N2CCCCCC21 (centres undefined)	35µM*	-28%	?	?
COCCN1CCC2(CCC1=O)CCN(C(=O)Nc1cccc(Br)c1)CC2	3%	-2%	-19%	i
O=C(c1ccc(F)cc1)N1CCC(C(=O)N2CCC(c3nc4ncccc4[nH]3)CC2)C1 (centres undefined)	4%	·	-5%	·
O=C(Nc1cnc(-c2cccc(Cl)c2)nc1)C1CCCO1 (centres undefined)	?	?	-26%	2.8µM*
CC(C)(C)C(=O)N1CCC2(CC1)C(=O)N(CC(=O)Nc1cccc(Cl)c1)CN2c1ccccc1	35µM*	-2%	32µM*	i
COc1ccc(-c2cc(N3CCCC(NC(=O)c4cccc(C)c4)C3)n[nH]2)cc1 (centres undefined)	45µM*	-16%	?	10µM*
CCCN1CCC2(CCN(C(=O)OC)CC2)Oc2ccccc21	100µM*	0%[70.6 µM]	?	i
COc1cccc(CC(=O)N2CCC(Cc3nc(-c4ccncc4)n[nH]3)C2)c1 (centres undefined)	13µM*	-15%	?	i
Cc1noc(C)c1CN1CCNc2cc(Nc3ccccc3)ncc2C1	?	-1%[70.6 µM]	-67%[138 µM]	35µM*
CC(C)CCN1CC2(CCCN(C(=O)c3cc(C(F)(F)F)[nH]n3)C2)CCC1=O (centres undefined)	-13%	-2%	45µM*	i
CN(C)CCNC(=O)c1nc2nc(-c3ccccc3)c(-c3cccc(CO)c3)cc2n1C	?	-1%[70.6 µM]	?	i
SMILES	HEK cytotox	NPR1 antag	3T3 cytotox	Luciferase inh
Cc1cc(F)ccc1OC1CN(C(=O)c2ccccn2)C1	?	-2%[70.6 µM]	?	50µM*
COc1ccc(CC(=O)N2CCC(c3n[nH]c(=O)n3-c3ccc(C)cc3)CC2)cc1	-8%	0%	32µM*	i
CCOC(=O)C1CCN(C(=O)C2CCc3nnc(C4CCN(C(C)=O)CC4)n32)CC1 (centres undefined)	i	·	-6%	·
COCCN1CCCCCC(O)c2cc(C(=O)N3CC=C(c4ccccc4)CC3)ccc21 (centres undefined)	?	2%	?	i
O=C(NCCc1ccccc1)C1CCN(Cc2ccccc2-c2ccccc2F)CC1	?	·	-21%	·
CC(=O)NC1(C)CCN(Cc2ccc(-c3ccccc3OCc3ccccc3)cc2)C1 (centres undefined)	32µM*	-4%[70.6 µM]	32µM*	?
CC(C)c1ccc(CC(=O)N2CCCc3ncc(C(=O)N4CCCC[C@@H]4Cc4ccccc4)cc32)cc1	45µM*	-7%	35µM*	i
CC1=NS(=O)(=O)N(C)C=C1C(=O)OCc1nc(C)no1	3%	3%	-3%	i

From PubChem BioAssay
